The sample as a whole holds a higher share of hits than the screen did.
IMPase Li inh: membrane-permeable IMPase blocker, potentiated with lithium | actives 0.35% (n = 210,000) | Potency, µM (top dose mostly 59.4 µM), inactives show top-dose activity, negative = IMPase inhibition, most hits filed as inhibitors | CHO-M1 cells, IP1 TR-FRET (IP-One), carbachol + lithium;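 also: IP1 builds up when IMPase is blocked and the TR-FRET signal falls; potency is read from the fitted curve at half-maximal effect; plate controls were basal vehicle for no effect and high inhibitor control for full effect; nearly all actives have a fitted effect of over 50% in size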
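Test compounds were applied to CHO-M1 cells previously cultured for 16–30 h at 2000 per well. A small lithium amount accompanied them; after 30 min at 37C, IP1 was quantified by TR-FRET.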
NPSR antagonist: blocks cAMP signaling of the human neuropeptide S receptor | Potency, µM (highest dose often 38.3 µM), inactives show at the top dose activity change, negative = inhibition, usual class: inhibitors | actives 1% (n = 220,000) | Q6W5P4 | CHO-NPSR cells, cAMP TR-FRET, antagonist mode; also: potency is read from the fitted curve at half-maximal effect; nearly all actives have a fitted effect of over 50% in size
IMPase cell inh: IMPase inhibition in cells. P97697. CHO-M1 cells, IP1 accumulation, HTRF TR-FRET ratio. inhibition (IP1 accumulation), % at 46.1 µM. 120,000 tested, under 10 active; active = well fitted curve in the direction sought with a large enough effect in the signal ratio, not every such curve was filed as active; inconclusive = small, poorly fitted or top-dose-only effect, or a change in a side signal; inactive = no such curve, though single readings can be large or run the other way; the % refers to the signal ratio;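 also: cells stimulated with carbachol in lithium chloride buffer; plate controls were DMSO basal wells for no effect and reference inhibitor wells for full effect; higher means more IMPase inhibition seen as more IP1 and lower FRET ratio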
Target sequence (P97697 whole entry, looked up): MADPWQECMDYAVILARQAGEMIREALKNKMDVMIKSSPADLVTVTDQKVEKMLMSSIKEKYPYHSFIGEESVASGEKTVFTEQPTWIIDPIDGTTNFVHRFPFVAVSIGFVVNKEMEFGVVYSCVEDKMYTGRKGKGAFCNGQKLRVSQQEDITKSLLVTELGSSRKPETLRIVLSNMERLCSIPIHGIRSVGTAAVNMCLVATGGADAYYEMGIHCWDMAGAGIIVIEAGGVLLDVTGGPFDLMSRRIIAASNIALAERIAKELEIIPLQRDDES
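Elevated IP1 in lysates lowers TR-FRET signal (665/620 ratio and 620 channel reported). Cells were CHO-M1, given carbachol (50 uM as added) plus 50mM LiCl, pH 7.4, 30 min, 37C; compounds titrated up to 46 uM; AC50 by Hill equation.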
* hit, by the source's call; ? = inconclusive; . = no result given; [ ] = remark or other dose. Unless noted, calls follow the shape of the dose curve; as a rule, active = well fitted curve in the direction sought with a large enough effect; inconclusive = small, poorly fitted or top-dose-only effect, or another doubt; inactive = no such curve, though single readings can be large; an effect the other way counts as inactive or inconclusive. Unless noted, % is scaled to controls: 0 for no effect and ±100 for the full control effect.

SMILES	IMPase Li inh	NPSR antagonist	IMPase cell inh
CC(C)[C@H](Nc1ccc(C(F)(F)F)cc1[N+](=O)[O-])C(=O)O	.	-17.0%	.
O=C(NNc1ccccc1[N+](=O)[O-])Nc1ccc(Cl)c(Cl)c1	-0.6%	-59.3%	.
CC(C)(C)OC(=O)N[C@@H](Cc1ccccc1)c1nnc(S(=O)(=O)Cc2ccccc2)o1	30.8%[38.3 µM]	?	10.0
CCN1C(=O)c2ccccc2S(=O)c2ccc(C(=O)N3CCCC3)cc21 (centres undefined)	24.7%[38.3 µM]	-10.2%[46.1 µM]	?
CCOC(=O)c1sc(=NC(=O)c2cccs2)n(C)c1C	?	3.16µM*	.
Cc1nc2c(cnn2-c2ccccc2Cl)c(=O)n1-c1ccc(N2CCC(C)CC2)cc1	44.3%[38.3 µM]	12.6µM*	10.6
COC(=O)c1c(NC(=O)/C=C/C(=O)O)sc(C)c1-c1ccc(C)cc1	-0.9%	-49.5%	.
COc1ccc(-c2cc(-c3ccccc3)nc(SCC(=O)Nc3ncc(C)s3)c2C#N)cc1	-0.6%	-21.3%	.
Cc1nc(SCC(=O)Nc2ccccc2C(F)(F)F)c(C#N)c(C)c1CC(=O)c1ccc(Br)cc1	10µM*	10µM*	6.3
COc1ccc(-c2nc(NC(=O)c3ccc(OCC(=O)Nc4ccc(F)cc4)c(OC)c3)sc2C)cc1	?	10µM*	.
O=C(c1cccc(F)c1)N1CCC2(CCCN(c3cccc(-c4ccccc4)c3)C2)CC1	3.3%	.	.
Cn1c(=O)c2c(ncn2CC2OCCO2)n(C)c1=O	3.0%	.	.
CC1C/C(=C/c2ccccn2)C(=O)/C(=C/c2ccccn2)C1 (centres undefined)	10.4%	?	.
Cc1ccc(C(=O)O[C@@H](C(=O)O)[C@@H](OC(=O)c2ccc(C)cc2)C(=O)O)cc1 (tested in a mixture with another compound)	.	.	5.5
Cc1ccc2c(c1)-c1cc(C)nn1C(c1cc(Br)ccc1O)N2 (centres undefined)	.	.	3.9
N#C/C(=C(/O)c1ccc([N+](=O)[O-])o1)c1nc2ccccc2[nH]1	.	-55.7%	.
COc1ccc(N2CSC3=C(C#N)C(c4cccs4)CC(=O)N3C2)cc1 (centres undefined)	12.6µM*	-26.7%[7.67 µM]	-14.2
O=[N+]([O-])c1cccc(N/N=C/c2cccc3ccccc23)c1	7.7%	-25.8%	4.4
O=C(N/N=C/c1cc(Cl)cc([N+](=O)[O-])c1O)NC12CC3CC(CC(C3)C1)C2	11.8%	10µM*	.
O=C(Nc1ccccc1)N1CCC2(CC1)CCN(C(=O)c1csnn1)CC2	10.9%	.	.
CCN1C(=O)/C(=C\C=C2/C=CC=CN2CC)SC1=S	36.1%	-55.9%	.
CC(/C=C/C=C/c1ccccc1)=N/NC(=O)c1ccc2c(c1)OCCO2	.	-11.0%	.
Cc1cccc(-n2c(C)cc(/C=C3\C(=N)N4N=C(CC(C)C)SC4=NC3=O)c2C)c1	0.3%	-33.2%	.
CC(=O)n1cc(C(C[N+](=O)[O-])SCCN)c2ccccc21 (centres undefined)	18.7%[38.3 µM]	10µM*	11.5
Cc1ccc(/C=C(\C#N)C(=O)NC(C)C)o1	1.1%	-3.6%	.
SMILES	IMPase Li inh	NPSR antagonist	IMPase cell inh
COC(=O)/C(=C/c1cn(C(C)=O)c2ccccc12)[N+](=O)[O-]	.	20.2%	.
COC(=O)c1cc(Br)c(=O)n(-c2ccccn2)c1	-11.3%[38.3 µM]	4.9%[46.1 µM]	-22.0
O=C(Nc1ccc(-c2csc(Nc3cccc(C(F)(F)F)c3)n2)cc1)c1cc([N+](=O)[O-])cc(C(F)(F)F)c1	.	10µM*	.
CC(C)c1ccc(S(=O)(=O)/N=C2/C=C(Sc3ncn[nH]3)C(=O)c3ccccc32)cc1	45.9%	10µM*	?
C[C@H](N=C(NC#N)Nc1ccncc1)C(C)(C)C	11.0%	.	1.6
CON	1.1%	.	.
O=c1[nH]c(CSc2nnc3ccccn23)nc2cc(C(F)(F)F)ccc12	-7.9%	4.5%	.
c1ccc(-c2cnc(-c3ccc(-c4ncc(-c5ccccc5)o4)cc3)o2)cc1	-9.1%	.	.
CCN1/C(=C/C(C)=C/c2sc3ccccc3[n+]2CC)Sc2ccccc21	18.4%	?	.
CCN(CC)P(=O)(Nc1ccc(C)cc1Br)c1ccc(N(C)C)cc1NC(=O)c1ccco1 (centres undefined)	10.6%	10µM*	.
Cc1cc(C(=O)N/N=C/c2cc(Cl)cc([N+](=O)[O-])c2O)c2ccccc2n1	-2.2%	-0.9%	.
COc1ccc(NC(=O)N2CC3(CCN(S(C)(=O)=O)CC3)C2)cc1	-10.0%	.	.
CCOC(=O)c1[nH]c2c(c1Cc1ccccc1OC)C(=O)CC(c1ccc(OC)cc1)C2 (centres undefined)	.	.	10.4
NC(N)=N/N=C(/c1ccccc1)c1ccc(O)cc1O	2.3%	.	.
CC(=O)c1sc2nc(-c3cccs3)cc(C(F)(F)F)c2c1N	-21.0%[38.3 µM]	9.6%[46.1 µM]	?
CCOC(=O)N1CCN(C(=O)c2ccc3c(=O)n(Cc4ccc(Cl)cc4)c(=S)[nH]c3c2)CC1	7.0%[38.3 µM]	?	-3.7
Cn1c(C(=O)Nc2ccc3c(c2)OCO3)cc2c(=O)n(C)c3ccccc3c21	6.2%[38.3 µM]	?	0.5
COc1ccc(N2CCN(c3ccc(NC(=O)c4ccc5c(c4)OCO5)cc3C#N)CC2)cc1	?	5.01µM*	0.8
C[C@@]1(C(NS(=O)(=O)c2cccc3cccnc23)c2ccc(-c3ccccc3)cc2)C[C@H]1C1CCCCC1 (some centres undefined)	7.9%	.	.
CCOC(=O)c1sc2nc(-c3ccco3)c3c(c2c1N)CC(C)(C)OC3	-14.1%[38.3 µM]	10µM*	-5.8

Screening data as filed in PubChem BioAssay.
